# Out of some 1,400 compounds screened, about 600 (43%) were called active. No stated cut-off is given here; in the data, active means inhibition above about 17%; inactive means the rest. So high a share suggests a set chosen from earlier hits. Only a sample is shown.
# Test system: methionyl-tRNA synthetase (Trypanosoma brucei brucei)
# Assay: T. brucei MetRS inhibitors, orthogonal assay for T. brucei MetRS inhibitor project, biochemical, fluorescence polarization (AID 651607);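 further: 0% = vehicle wells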
# Conditions: purified T. brucei MetRS, at 11.9 µM, stronger effect = higher value
row,SMILES,inhibition
1,CSc1nsc(NC(=O)Nc2ccccc2)n1,18.2% (active)
2,O=C(CSCC(=O)Nc1cccc([N+](=O)[O-])c1)Nc1ccccc1,8.38% (inactive)
3,Cc1cc(C)cc(NC(=O)N(C)Cc2ccccc2)c1,4.52% (inactive)
4,Clc1ccc(-c2cc(C3CCNCC3)[nH]n2)c(Cl)c1,21.7% (active)
5,O=C(NNc1cc(Cl)cc(Cl)c1)c1c(F)cccc1Cl,37.3% (active)
6,CN(C(=O)CSc1nnc(Nc2ccccc2)s1)C1CCS(=O)(=O)C1 (stereo not drawn),-4.02% (inactive)
7,O=C(Cc1ccc(S(=O)(=O)N2CCOCC2)s1)Nc1ccc(Br)c(C(F)(F)F)c1,27.2% (active)
8,Cc1ccccc1OCC(=O)NNC(=O)c1ccc(-n2cncn2)c([N+](=O)[O-])c1,11.1% (inactive)
9,O=C(CC(=O)Nc1ccc(Cl)c(Cl)c1)N/N=C/c1ccc(O)cc1,30.8% (active)
10,c1ccc2cc3c(NCCN4CCOCC4)ccnc3cc2c1,25.4% (active)
11,O=C(CSc1nc2ccccc2[nH]1)N/N=C/C=C\c1ccccc1[N+](=O)[O-],12.7% (inactive)
12,Cc1ccc(-c2cnc(C(O)c3cc(Cl)cc(Cl)c3)[nH]2)cc1 (stereo not drawn),43.7% (active)
13,OC(c1cc(Cl)cc(Cl)c1)c1ncc(-c2ccccc2C(F)(F)F)[nH]1 (stereo not drawn),58.3% (active)
14,CC(C)(C)c1ccc(/C=C2\SC(=O)N=C2N)cc1,22.6% (active)
15,CC(C)OCCCNc1ncnc2c1[nH]c1ccc(F)cc12,80.6% (active)
16,CCN(CC)C(=O)C(=O)c1cn(CC(=O)NCc2ccc3c(c2)OCO3)c2ccccc12,50.9% (active)
17,O=C(/C(=N\O)n1cncn1)c1ccc(Br)cc1Br,4.41% (inactive)
18,Fc1ccc(NC(=S)N2CCc3[nH]c4ccccc4c3C2)cc1,18.4% (active)
19,Cc1ccc(S(=O)(=O)c2c[nH]c3ccc(Cl)cc3c2=O)cc1,60.6% (active)
20,O=C(Nc1ccc(Cl)cc1)N1CCc2[nH]c3ccccc3c2C1,8.86% (inactive)
21,Cc1ccc(N2C(=O)CC(NCc3ccc4c(c3)OCO4)C2=O)cc1Cl (stereo not drawn),55.8% (active)
22,O=S(=O)(c1ccc(Br)cc1)N1CCC(c2nc3ccccc3[nH]2)CC1,4.17% (inactive)
23,NS(=O)(=O)c1ccc(CCNC(=O)Nc2ccc(Cl)cc2)cc1,21.5% (active)

row,SMILES,inhibition
1,O=C(O)c1ccc(NS(=O)(=O)c2ccc3c(c2)C(=O)c2cc(S(=O)(=O)Nc4ccc(C(=O)O)cc4)ccc2-3)cc1,1% (inactive)
2,CC(=O)c1ccc(NC(=O)c2ccc(-n3cncn3)c([N+](=O)[O-])c2)cc1,50.4% (active)
3,Oc1[nH]c2ccc(Br)cc2c1N=Nc1nn[nH]n1,13.7% (inactive)
4,COC(=O)CN1C(=S)N(c2ccccc2)C(=O)C1CC(=O)Nc1ccc(Cl)cc1 (stereo not drawn),15% (inactive)
5,O=C(NNC(=O)c1ccc(-n2cncn2)c([N+](=O)[O-])c1)c1ccccc1,32% (active)
6,CCCCN(C)Cc1c(C)[nH]c2ccc(Cl)cc2c1=O,39.9% (active)
7,O=C1CCCN1CCCNc1ncnc2c1[nH]c1ccccc12,28.8% (active)
8,COc1ccc(CCn2ccc(O)c(Cc3ccc(Cl)cc3Cl)c2=O)cc1OC,2.44% (inactive)
9,O=[N+]([O-])c1ccc(N2CCN(c3ccc(O)cc3)CC2)c(Cl)c1,8.79% (inactive)
10,O=C(Cn1c2[n+](c3ccc(C(F)(F)F)cc31)CCCCC2)Nc1c(F)cccc1F,9.23% (inactive)
11,CCCCN1C[C@H](c2ccc(Br)cc2)[C@@H](CC(=O)Nc2ccc(Br)cc2)C1=O,33.1% (active)
12,Cc1ccc(O)c(CNc2nc3ccccc3[nH]2)c1,77.9% (active)
13,COc1ccc(NC(=O)C(NC(C)=O)C(=O)NCc2ccccc2Cl)cc1 (stereo not drawn),1.33% (inactive)
14,COC(=O)/C(=C\Nc1ccccc1)NC(=O)c1ccc(Cl)cc1Cl,59.6% (active)
15,c1ccc(CN=C2Nc3ccccc3CS2)nc1,5.74% (inactive)
16,O=C(Nc1ccc(S(=O)(=O)Nc2ncccn2)cc1)c1cncc(Br)c1,-0.88% (inactive)
17,NC1=NC(=O)S/C1=C\c1ccc(O)cc1,16% (inactive)
18,S=c1[nH]nc(CSCc2ccc(Cl)cc2Cl)n1-c1ccccc1,2.4% (inactive)
19,Cc1c(CN2CCC(CO)(CCOc3ccccc3)CC2)[nH]c2ccc(Cl)cc12,20.1% (active)
20,O=C(NCCN1CCOCC1)c1ccccc1N1C(=O)[C@@H]2Cc3c([nH]c4ccccc34)C(c3cccc(Cl)c3)N2C1=O (stereo partly drawn),13.3% (inactive)
21,O=C(NCc1cccc(CNC(=O)Nc2cccc(O)c2)c1)Nc1cccc(O)c1,8.48% (inactive)
22,Cc1ccc(S(=O)(=O)c2c[nH]c3ccc(C)cc3c2=O)cc1,20.1% (active)
23,CC(=N\NC(=O)c1cc(Br)ccc1O)/C(=N/O)C(=O)Nc1ccccc1,4.72% (inactive)

row,SMILES,inhibition
1,COc1ccccc1-n1c(SCC(=O)Nc2ccc(Cl)cc2)nc(O)c(Cc2ccccc2)c1=O,57.9% (active)
2,OCCNc1nc2ccccc2n1-c1ncnc2sc3c(c12)CCC3,12.1% (inactive)
3,COc1ccc(-c2[nH]ncc2/C=N/NC(=O)c2cc(Br)ccc2O)c(OC)c1,15.2% (inactive)
4,CN(C(=O)CSc1nnc(-c2c[nH]c3ccccc23)o1)C1CCS(=O)(=O)C1 (stereo not drawn),15.7% (inactive)
5,Cc1ccc(S(=O)(=O)N(C)C)cc1NC(=O)c1ccc(-n2cncn2)c([N+](=O)[O-])c1,34.4% (active)
6,O=C(O)CCn1c(O)c(C=C2N=c3ccccc3=N2)sc1=S,17.1% (active)
7,O=C(OCc1nc2ccccc2[nH]1)C1CCCCC1,9.3% (inactive)
8,Cc1ccc(CNC(=O)CSc2nnc3c(n2)[nH]c2ccc(F)cc23)cc1,51.8% (active)
9,O=S(=O)(NCc1ccc(Cl)cc1Cl)c1cccs1,13.7% (inactive)
10,CCO[C@@H]1OC(C(=O)NCc2nc3ccccc3[nH]2)=C[C@H](C2CCCCC2)[C@H]1CCCO,17.2% (active)
11,CCN1CCCC1CNc1ncnc2c1[nH]c1ccc(F)cc12 (stereo not drawn),31.6% (active)
12,Cc1ccc(NC(=O)C(C)c2cccc(C(=O)c3ccccc3)c2)cc1 (stereo not drawn),65.3% (active)
13,CCCCCCCC[n+]1cccc(C(=O)N2c3c(nc(N)[nH]c3=O)NC(C)C2C)c1 (stereo not drawn),13.1% (inactive)
14,O=C(Nc1cccc([N+](=O)[O-])c1)N1CCc2ccccc2C1,11.1% (inactive)
15,COc1ccc(OCC(O)CNC(=O)Nc2ccc(Cl)cc2)cc1 (stereo not drawn),51% (active)
16,c1ccc2cc3[nH]c(CN4CCCCC4)nc3cc2c1,3.4% (inactive)
17,O=C(Cn1c(NCCO)nc2ccccc21)c1ccc(Cl)cc1Cl,-2.79% (inactive)
18,Cn1c(CCCOc2ccc(Cl)cc2Cl)n[nH]c1=S,11.9% (inactive)
19,O=C(Nc1ccccc1)Nc1nnc(COc2ccccc2F)s1,23.8% (active)
20,CCCCCn1nnnc1-c1nc2cc3ccccc3cc2[nH]c1=O,24.4% (active)
21,Clc1ccccc1SCc1nc2ccccc2[nH]1,-1.51% (inactive)
22,O=C(NCC(O)c1nc2ccccc2[nH]1)c1ccc(Br)cc1 (stereo not drawn),17.1% (active)

# Reference: PubChem BioAssay AID651607 (The Scripps Research Institute Molecular Screening Center, 2012)
